Entries with a potency or affinity are not part of this list. Active and inactive are the calls of the source.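 The calls were made as follows: active = combined score above 52, rewarding potency beyond a set limit and curve height beyond a set limit; inactive = the rest.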
Target: Broad substrate specificity ATP-binding cassette transporter ABCG2 (Homo sapiens) (UniProt Q9UNQ0)
Assay: ABCG2 efflux pump inhibitor potency, dose response, Ig-MXP3 cells, JC-1, flow cytometry, set 2 (AID 504566)
Settings: JC-1 efflux; series mostly up to 50 µM

Chain of Broad substrate specificity ATP-binding cassette transporter ABCG2 (Homo sapiens) (Q9UNQ0 whole entry, looked up): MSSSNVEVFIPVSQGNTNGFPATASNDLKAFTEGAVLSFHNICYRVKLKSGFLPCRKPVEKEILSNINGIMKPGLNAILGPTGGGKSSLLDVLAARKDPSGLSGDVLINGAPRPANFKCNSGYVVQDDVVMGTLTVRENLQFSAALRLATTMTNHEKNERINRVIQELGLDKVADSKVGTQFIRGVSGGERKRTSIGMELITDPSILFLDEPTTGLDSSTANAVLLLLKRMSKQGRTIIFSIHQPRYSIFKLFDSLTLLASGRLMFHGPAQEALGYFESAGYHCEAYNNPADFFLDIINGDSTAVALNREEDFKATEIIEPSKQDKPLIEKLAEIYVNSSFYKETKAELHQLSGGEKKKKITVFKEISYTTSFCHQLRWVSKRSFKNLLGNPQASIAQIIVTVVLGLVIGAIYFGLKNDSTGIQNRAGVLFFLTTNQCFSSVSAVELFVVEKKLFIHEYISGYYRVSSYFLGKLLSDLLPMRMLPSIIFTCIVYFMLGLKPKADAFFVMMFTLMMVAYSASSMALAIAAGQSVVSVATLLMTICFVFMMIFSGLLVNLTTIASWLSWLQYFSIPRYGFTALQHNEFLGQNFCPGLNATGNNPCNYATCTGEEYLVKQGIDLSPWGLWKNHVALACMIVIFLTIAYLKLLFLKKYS

outcome, inactive:
Cc1nc2cc(-c3cccs3)nn2c(N2CCN(C(=O)c3ccco3)CC2)c1C, O=S(=O)(c1ccccc1)N1CCN(c2cc(-c3ccccc3)nc3cc(-c4cccc(Cl)c4)nn23)CC1, CC(=O)N1CCN(c2c(C)c(C)nc3cc(-c4ccc(Cl)cc4)nn23)CC1
